High-throughput results (PubChem)
This is a sample that favours compounds with a hit; in the whole collection about 1.1% have one here.
PI4K2A inh: qHTS for small molecular inhibitors of PI4K2A. Phosphatidylinositol 4-kinase type 2-alpha (Homo sapiens), Q9BTU6. 420,000 compounds, 0.13% hits. activity change, negative = inhibition, % at 76.9 µM. AID 1346378, 2018. purified PI4K2A, ADP-Glo luminescence, 1 h; active compounds read low; in the data active = activity change below about -50%; inconclusive = mostly about -30% to -49%;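 also: -100% = wells without enzyme as full effect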
Target sequence (Q9BTU6 whole entry, looked up): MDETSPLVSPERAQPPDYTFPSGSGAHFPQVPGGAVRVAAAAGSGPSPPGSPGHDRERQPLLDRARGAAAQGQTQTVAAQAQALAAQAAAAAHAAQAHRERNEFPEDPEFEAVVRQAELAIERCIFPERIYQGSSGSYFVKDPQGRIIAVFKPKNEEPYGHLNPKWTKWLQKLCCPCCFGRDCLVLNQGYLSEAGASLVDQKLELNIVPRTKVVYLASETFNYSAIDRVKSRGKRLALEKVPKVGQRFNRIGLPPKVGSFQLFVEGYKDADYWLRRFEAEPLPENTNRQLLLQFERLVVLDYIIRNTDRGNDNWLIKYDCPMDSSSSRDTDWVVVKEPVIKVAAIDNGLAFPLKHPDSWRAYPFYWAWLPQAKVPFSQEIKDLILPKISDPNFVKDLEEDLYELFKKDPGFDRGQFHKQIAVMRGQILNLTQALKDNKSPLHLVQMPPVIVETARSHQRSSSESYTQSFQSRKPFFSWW
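In this quantitative HTS, ADP production by PI4K2A was quantified luminescently after 1 h at ambient temperature; 100 microM adenosine served as plate-quality control.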
LDHA block: qHTS assay for inhibitors of human lactate dehydrogenase | L-lactate dehydrogenase A chain (Homo sapiens), P00338 | purified LDHA, NADH/diaphorase-resazurin fluorescence; active compounds read low | activity change, % (values are at about 110 or 230 µM) | 480,000 compounds, 0.15% hits; in the data active = activity change below about -30%; inconclusive = mostly about -25% to -30%;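 also: plate controls were DMSO wells for no effect and wells without enzyme for full effect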
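LDH5 2 nM; NADH 0.06 mM, pyruvate 0.2 mM; 200 mM Tris pH 7.4, EDTA, Tween-20; 5 min RT. Detection: diaphorase 0.133 mg/mL + resazurin 37 µM, fluorescence ex540/em590 at 0 and 20 min; normalized to enzyme-free and DMSO wells.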
rTrxR1 inhibitor: qHTS Assay for Inhibitors of Mammalian Selenoprotein Thioredoxin Reductase 1 (TrxR1): qHTS; Thioredoxin reductase 1, cytoplasmic (Rattus norvegicus), O89049; recombinant rTrxR1, NADPH fluorescence consumption, selenite substrate; Potency, µM (highest dose often 114 µM), inactives show at the top dose activity change, negative = inhibition, usual class: inhibitors; 390,000 compounds, 1% hits; also: potency is read from the fitted curve at half-maximal effect; nearly all actives have a fitted effect of over 65% in size
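Rat TrxR1 (90 nM in the dispensed reagent) was pre-reduced with 400 uM NADPH for 5 min at room temperature, then incubated with compound for 15 min. After 400 uM selenite was added, NADPH fluorescence (Ex 340/Em 450 nm) was followed for 8 min.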
TrxR1 substrate: qHTS Assay for Substrates of Mammalian Selenoprotein Thioredoxin Reductase 1 (TrxR1): qHTS; purified TrxR1 substrate turnover, NADPH consumption readout; Potency, µM (top dose mostly 114 µM), without a hit: at the highest dose activity change, negative = substrate turnover; 390,000 compounds, 0.01% hits; also: potency is read from the fitted curve at half-maximal effect; nearly all actives have a fitted effect of over 50% in size
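Rat TrxR1, dispensed at 90 nM, was prereduced with 400 uM NADPH (final) for 5 min at ~22 deg C, then incubated with compound 15 min before 400 uM selenite. A first-read NADPH fluorescence drop versus no-compound background flagged substrates.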
Integrin act MD: qHTS for Activators of Integrin-Mediated Alleviation for Muscular Dystrophy; alpha7betagal myoblasts, beta-gal FDG fluorescence, 48 h; Potency, µM (highest dose often 38.3 µM), for the others: top-dose activation, actives largely listed as activators; 350,000 compounds, 0.064% hits; AID 624291, 2012;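 also: potency is read from the fitted curve at half-maximal effect; 100% = response of the positive control SU9516; nearly all actives have a fitted effect of over 60% in size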
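Alpha7betagal+/- myoblasts (passage 13) were plated 16-24 hr, then exposed to compounds (1:260 dilution of DMSO stock) for 48 hours at 37C. After MPER lysis, β-galactosidase reporter activity was read as FDG fluorescence (ex 480/em 540) after 30 minutes.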
GALK inh: qHTS Assay for Inhibitors of Human Galactokinase (GALK). 270,000 compounds, 0.007% hits. Purified GALK, Kinase-Glo residual ATP luminescence. AID 1868, 2009. Potency, µM (highest dose often 57.5 µM), for inactives: at the top dose activity change, negative = inhibition, hits mostly inhibitors; also: potency is read from the fitted curve at half-maximal effect
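Galactose (100 uM) and ATP (35 uM) were turned over by 5 nM GALK for 1 h at RT. Kinase-Glo Plus then converted the remaining ATP into a luminescent signal.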
* marks the source's active call; other numbers are inactive results; i = inactive; ? = inconclusive; / = no result shown; [ ] = remark or other dose. Unless noted, calls follow the shape of the dose curve; as a rule, active = well fitted curve in the direction sought with a large enough effect; inconclusive = small, poorly fitted or top-dose-only effect, or another doubt; inactive = no such curve, though single readings can be large; an effect the other way counts as inactive or inconclusive. Unless noted, % is scaled to controls: 0 for no effect and ±100 for the full control effect.

SMILES	PI4K2A inh	LDHA block	rTrxR1 inhibitor	TrxR1 substrate	Integrin act MD	GALK inh
CNCc1ccccc1Sc1ccc(O)c(O)c1	1	42	32µM*	-10%	-57%	2%
COc1ccccc1-c1coc2c(CN3C(C)CCCC3C)c(O)ccc2c1=O (stereo unspecified)	-1	0	0%	35%	2.2µM*	3%
COc1cc(/C=C/C(=O)c2ccc([N+](=O)[O-])o2)ccc1O	-7	19	7.9µM*	-1%	-26%	/
ClCc1cc2ccccc2nc1Cl	-3	-7	-60%	7%[57.1 µM]	?	12%
CCS(=O)(=O)c1ncc(Cl)c(C(=O)Nc2ccccc2OC)n1	-1	-2	?	1%	-25%	4%
O=C1CCCc2c1cc(C(=O)NC1CCCCCC1)c(=O)n2-c1ccc(C(F)(F)F)cc1	/	12	/	/	/	/
Cc1nn(-c2nc3c(c(=O)n(CC(N)=O)c(=O)n3C)n2Cc2ccccc2)c(C)c1C	/	-33*	/	/	/	/
CCCC(C(=O)NCc1ccco1)N(Cc1ccco1)C(=O)CNS(=O)(=O)c1ccccc1 (stereo unspecified)	-3	-1	-1%[57.1 µM]	2%[57.1 µM]	20%	7%
COc1ccc(CNC(=O)COC(=O)CCc2c[nH]c3ccccc23)cc1	1	-11	26%	1%	10µM*	0%
COc1cccc(-n2nnc3c(N4CCN(S(=O)(=O)c5ccccc5F)CC4)ncnc32)c1	/	0	/	/	/	/
CC(=O)N(C1=C(N)C(=O)c2ccccc2C1=O)C(C)C	-9	40	79µM*	3%	-39%	0%
COc1cc(-c2nc3ccc(Cl)cn3c2Nc2ccc3c(c2)OCO3)cc(OC)c1O	/	14	/	/	/	/
C#CCNC(=O)C1=C[C@@H](C)[C@H](CCCO)[C@@H](OCC)O1	3	-3	18µM*	-2%[57.1 µM]	2%	/
CN(CC(=O)NC1(C)CCS(=O)(=O)C1)Cc1ccc(Cl)c(Cl)c1 (stereo unspecified)	/	5	/	/	/	/
Cc1ccc(/C=C/c2nc3ccccc3n2S(=O)(=O)c2cccc(Cl)c2)cc1	-63*	-5	11%[57.1 µM]	12%[57.1 µM]	/	/
COc1ccc(Br)cc1[C@@H]1Nc2ccc(C(=O)O)cc2[C@@H]2C=CC[C@@H]21	-3	2	-19%	0%	/	/
COC(=O)C1=C(C)N(CCc2ccc(OC)c(OC)c2)C(=O)/C1=C\N(C)C	-1	8	10µM*	4%	-2%	0%
COc1cc(SC)ccc1C(=O)Nc1nc2ccccc2[nH]1	-74*	-3	90%	149%	-13%	25%
O=C1C(=Cc2ccc(Cl)cc2)CCc2ccccc21	?	-2	/	/	/	/
Cc1cc(=O)[nH]c(N/N=C/C=C/c2ccccc2)n1	3	-2	1%	-9%	-15%	2%
O=C(Nc1nc(-c2ccc(Cl)s2)cs1)c1ccc(F)cc1	/	6	/	/	/	/
CC(C)(C)c1nc(CN2CCC(c3nc4ccccc4s3)CC2)no1	/	2	/	/	/	/
CCCN1C(=O)S/C(=C/c2ccc(N3CCOCC3)o2)C1=O	-4	24	28µM*	-13%	-7%	-2%
COc1ccccc1CCNC(=O)Cc1c(C)c2cc(Cl)c(O)cc2oc1=O	-1	10	79µM*	964%	/	/
COc1ccc(CC(=O)OCCc2cc3cc(OC)c(OC)cc3c(=O)o2)cc1	-3	0	18µM*	2%	-18%	/
SMILES	PI4K2A inh	LDHA block	rTrxR1 inhibitor	TrxR1 substrate	Integrin act MD	GALK inh
CCOc1ccc(C(=O)CC2(O)C(=O)Nc3ccccc32)cc1 (stereo unspecified)	/	1	/	/	/	/
CC(=O)c1ccc(OCc2cc(C(=O)N(C)Cc3ccccn3)no2)cc1	-1	-10	50µM*	2%	19%	8%
COc1cc2cc(CCOC(=O)c3ccc(C(F)(F)F)cc3)oc(=O)c2cc1OC	-1	-3	31%[57.1 µM]	4%[57.1 µM]	-8%	/
CCC(=O)Nc1cc(ON=C(C)C)cc([N+](=O)[O-])c1	-1	3	9%	-2%	3%	/
C#CCOc1ccc(/C=C2/C(=O)N(c3ccc(S(N)(=O)=O)cc3)N=C2C)cc1OC	?	2	/	/	3%	/
CC(=O)Nc1ccc(-c2nc3ccc(NC(C)=O)cc3o2)cc1	11	-8	50µM*	468%	?	0%
CCC(=O)Oc1ccc(-c2nc(-c3cccnc3)no2)cc1	-55*	-3	1%[57.1 µM]	1%[57.1 µM]	-14%	5%
O=S(=O)(c1ccc2nc(-c3ccco3)c(-c3ccco3)nc2c1)N1CCOCC1	-55*	17	4µM*	4%	14%	3%
CCOC(=O)C1Nc2ccc(C)cc2C2C=CCC12 (stereo unspecified)	-9	36	5.6µM*	9%[57.1 µM]	25%	/
O=[n+]1c2c(n([O-])c3cc(F)c(F)cc31)CCCC2	-3	20	3.5µM*	-8%	-34%	-1%
CCOC(=O)/C(=C/c1ccc(OC(=O)c2ccncc2)cc1)C(C)=O	-4	-6	6.3µM*	14%[57.1 µM]	-2%	2%
Cc1ccc(NC(=O)c2cccc(NC(=O)/C=C/c3ccco3)c2)cc1C	-10	-7	20µM*	-6%	0%	-1%
O=C(CCc1cc(Cl)no1)N(CCS(=O)(=O)N1CCCCC1)Cc1cccnc1	/	1	/	/	/	/
Cc1cc(C)cc(NC(=O)CCN2C(=O)c3ccccc3Sc3ncccc32)c1	-1	1	25µM*	-12%	/	/
Cc1[nH]c(=O)[nH]c(=O)c1/C=N/NC(=O)[C@@H](N)CC(C)C	-60*	3	-24%	7%	67%	-2%
Nc1ccc(-c2ccc(C(=O)O)s2)cn1	-4	1	16µM*	i	15%	2%
COc1ccc(CC(=O)Nc2ccc(C(=O)Nc3ccccc3C(=O)O)cc2)cc1OC	0	-37*	14%[57.1 µM]	-4%[57.1 µM]	-24%	0%
Cc1ccc(CNC(=O)C2CCC(=O)N(Cc3cccc(C(F)(F)F)c3)C2)o1 (stereo unspecified)	-2	5	35µM*	8%	-26%	/
c1ccc(-c2nc(CN3CCCC3c3ccsc3)co2)cc1 (stereo unspecified)	/	0	/	/	/	/
